# Source: ChEMBL document CHEMBL2218924, “A broad activity screen in support of a chemogenomic map for kinase signalling research and drug discovery” (Biochem J, 2013)
# Experiments:
# [1] = biological target: T1, Serine/threonine-protein kinase BRSK1 (Homo sapiens) (UniProt Q8TDC3); conditions: at 1 µM
# T1 sequence (whole entry): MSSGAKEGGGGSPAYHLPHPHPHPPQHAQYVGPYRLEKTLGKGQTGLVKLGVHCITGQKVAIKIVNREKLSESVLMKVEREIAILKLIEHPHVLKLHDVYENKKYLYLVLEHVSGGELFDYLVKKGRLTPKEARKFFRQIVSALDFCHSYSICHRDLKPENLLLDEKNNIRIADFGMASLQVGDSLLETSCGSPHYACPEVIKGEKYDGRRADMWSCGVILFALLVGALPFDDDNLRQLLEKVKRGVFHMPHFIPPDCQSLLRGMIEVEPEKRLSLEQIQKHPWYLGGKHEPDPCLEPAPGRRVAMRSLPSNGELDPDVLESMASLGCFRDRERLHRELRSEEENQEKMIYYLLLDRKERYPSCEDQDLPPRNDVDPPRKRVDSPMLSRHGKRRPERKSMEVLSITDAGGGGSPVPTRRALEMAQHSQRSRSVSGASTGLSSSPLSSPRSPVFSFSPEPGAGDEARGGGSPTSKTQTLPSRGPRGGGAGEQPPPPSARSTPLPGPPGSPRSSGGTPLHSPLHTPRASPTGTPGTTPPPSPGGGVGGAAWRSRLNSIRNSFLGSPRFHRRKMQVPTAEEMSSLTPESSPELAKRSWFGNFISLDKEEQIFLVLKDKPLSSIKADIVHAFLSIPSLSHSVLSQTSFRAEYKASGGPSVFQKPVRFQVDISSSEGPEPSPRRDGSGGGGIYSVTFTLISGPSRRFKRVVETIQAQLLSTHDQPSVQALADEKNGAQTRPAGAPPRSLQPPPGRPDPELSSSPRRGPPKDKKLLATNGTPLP
# [2] = biological target: T1, Serine/threonine-protein kinase BRSK1 (Homo sapiens); conditions: at 10 µM
# [3] = biological target: T2, Serine/threonine-protein kinase BRSK2 (Homo sapiens) (UniProt Q8IWQ3); conditions: at 1 µM
# T2 sequence (whole entry): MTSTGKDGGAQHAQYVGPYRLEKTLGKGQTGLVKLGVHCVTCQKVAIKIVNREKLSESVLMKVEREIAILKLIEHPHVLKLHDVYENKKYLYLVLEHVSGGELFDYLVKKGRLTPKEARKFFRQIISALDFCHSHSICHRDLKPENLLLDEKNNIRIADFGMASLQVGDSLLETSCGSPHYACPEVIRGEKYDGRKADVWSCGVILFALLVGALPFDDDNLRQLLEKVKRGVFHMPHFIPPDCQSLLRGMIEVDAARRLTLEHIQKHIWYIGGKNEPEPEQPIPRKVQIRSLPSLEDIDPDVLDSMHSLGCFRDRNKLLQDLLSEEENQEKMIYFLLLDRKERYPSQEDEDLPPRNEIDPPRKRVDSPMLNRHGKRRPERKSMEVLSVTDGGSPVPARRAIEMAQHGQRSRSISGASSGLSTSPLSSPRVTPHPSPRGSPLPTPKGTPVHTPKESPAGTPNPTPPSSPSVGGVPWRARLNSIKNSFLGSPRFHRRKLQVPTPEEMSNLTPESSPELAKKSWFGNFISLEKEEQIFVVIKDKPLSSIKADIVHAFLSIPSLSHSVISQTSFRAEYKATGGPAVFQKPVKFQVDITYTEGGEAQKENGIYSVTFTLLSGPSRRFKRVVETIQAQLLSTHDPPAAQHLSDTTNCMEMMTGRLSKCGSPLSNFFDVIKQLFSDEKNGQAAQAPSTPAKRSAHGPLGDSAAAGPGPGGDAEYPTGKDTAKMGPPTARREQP
# [4] = biological target: T2, Serine/threonine-protein kinase BRSK2 (Homo sapiens); conditions: at 10 µM
# [5] = biological target: T3, Cyclin-dependent kinase 1/cyclin B1 (Homo sapiens) (UniProt P06493+P14635); conditions: at 1 µM
# [6] = biological target: T3, Cyclin-dependent kinase 1/cyclin B1 (Homo sapiens); conditions: at 10 µM
# [7] = biological target: T4, Cyclin-dependent kinase 2/cyclin A (Homo sapiens) (UniProt P24941+P20248+P78396); conditions: at 1 µM
# [8] = biological target: T5, Cyclin-dependent kinase 2/cyclin E (Homo sapiens) (UniProt P24864+P24941+O96020); conditions: at 1 µM
# [9] = biological target: T5, Cyclin-dependent kinase 2/cyclin E (Homo sapiens); conditions: at 10 µM
# [10] = biological target: T6, CDK3/cyclin E (Homo sapiens) (UniProt P24864+O96020+Q00526); conditions: at 1 µM
# [11] = biological target: T6, CDK3/cyclin E (Homo sapiens); conditions: at 10 µM
# [12] = biological target: T7, Cyclin-dependent kinase 5/CDK5 activator 1 (Homo sapiens) (UniProt Q00535+Q15078); conditions: at 1 µM
# [13] = biological target: T7, Cyclin-dependent kinase 5/CDK5 activator 1 (Homo sapiens); conditions: at 10 µM
# [14] = biological target: T7, Cyclin-dependent kinase 5/CDK5 activator 1 (Homo sapiens); conditions: at 1 µM; remark: listed apart in the source
# [15] = biological target: T7, Cyclin-dependent kinase 5/CDK5 activator 1 (Homo sapiens); conditions: at 10 µM; remark: listed apart in the source
# [16] = biological target: T8, CDK6/cyclin D3 (Homo sapiens) (UniProt P30281+Q00534); conditions: at 1 µM
# [17] = biological target: T8, CDK6/cyclin D3 (Homo sapiens); conditions: at 10 µM
# [18] = biological target: T9, Cyclin-dependent kinase 7/ cyclin H (Homo sapiens) (UniProt P51946+P50613); conditions: at 1 µM
# [19] = biological target: T9, Cyclin-dependent kinase 7/ cyclin H (Homo sapiens); conditions: at 10 µM
# [20] = biological target: T4, Cyclin-dependent kinase 2/cyclin A (Homo sapiens); conditions: at 10 µM
# T6 sequence (O96020 whole entry, looked up): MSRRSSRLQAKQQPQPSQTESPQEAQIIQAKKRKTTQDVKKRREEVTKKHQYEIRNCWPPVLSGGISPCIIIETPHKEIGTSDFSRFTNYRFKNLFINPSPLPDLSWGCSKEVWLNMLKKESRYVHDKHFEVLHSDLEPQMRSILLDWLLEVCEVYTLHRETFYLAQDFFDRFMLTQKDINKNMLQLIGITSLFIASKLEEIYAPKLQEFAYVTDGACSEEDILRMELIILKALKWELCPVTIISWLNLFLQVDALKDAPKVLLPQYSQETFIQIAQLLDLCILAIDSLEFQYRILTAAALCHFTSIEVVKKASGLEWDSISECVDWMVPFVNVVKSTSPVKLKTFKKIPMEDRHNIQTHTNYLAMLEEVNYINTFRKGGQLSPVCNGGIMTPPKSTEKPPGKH
# T6 sequence (P24864 whole entry, looked up): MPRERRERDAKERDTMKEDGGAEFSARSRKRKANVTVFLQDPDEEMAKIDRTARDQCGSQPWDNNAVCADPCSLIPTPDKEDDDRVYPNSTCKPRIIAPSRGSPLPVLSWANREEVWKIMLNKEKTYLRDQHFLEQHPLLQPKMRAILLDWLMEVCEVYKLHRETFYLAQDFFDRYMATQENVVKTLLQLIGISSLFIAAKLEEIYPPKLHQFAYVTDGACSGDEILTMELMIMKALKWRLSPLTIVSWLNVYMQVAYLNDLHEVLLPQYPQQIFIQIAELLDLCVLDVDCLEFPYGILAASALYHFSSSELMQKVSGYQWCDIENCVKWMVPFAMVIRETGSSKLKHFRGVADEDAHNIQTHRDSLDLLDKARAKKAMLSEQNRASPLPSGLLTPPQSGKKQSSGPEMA
# T6 sequence (Q00526 whole entry, looked up): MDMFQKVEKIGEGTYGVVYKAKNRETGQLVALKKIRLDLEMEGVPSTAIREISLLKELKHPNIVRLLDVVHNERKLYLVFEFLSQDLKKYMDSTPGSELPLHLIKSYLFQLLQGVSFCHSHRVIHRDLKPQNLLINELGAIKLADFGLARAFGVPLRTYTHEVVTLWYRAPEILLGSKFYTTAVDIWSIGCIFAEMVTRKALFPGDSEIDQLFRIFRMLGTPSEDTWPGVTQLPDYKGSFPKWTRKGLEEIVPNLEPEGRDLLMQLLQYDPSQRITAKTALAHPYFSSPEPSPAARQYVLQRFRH
# T3 sequence (P06493 whole entry, looked up): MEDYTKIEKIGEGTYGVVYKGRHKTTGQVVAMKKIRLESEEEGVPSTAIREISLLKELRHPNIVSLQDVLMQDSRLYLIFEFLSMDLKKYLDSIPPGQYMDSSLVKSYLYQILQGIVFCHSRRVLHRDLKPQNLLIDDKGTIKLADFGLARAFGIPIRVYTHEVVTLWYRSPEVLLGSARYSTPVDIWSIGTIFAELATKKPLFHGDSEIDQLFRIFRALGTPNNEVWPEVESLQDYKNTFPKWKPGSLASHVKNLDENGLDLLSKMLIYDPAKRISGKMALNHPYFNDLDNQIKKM
# T3 sequence (P14635 whole entry, looked up): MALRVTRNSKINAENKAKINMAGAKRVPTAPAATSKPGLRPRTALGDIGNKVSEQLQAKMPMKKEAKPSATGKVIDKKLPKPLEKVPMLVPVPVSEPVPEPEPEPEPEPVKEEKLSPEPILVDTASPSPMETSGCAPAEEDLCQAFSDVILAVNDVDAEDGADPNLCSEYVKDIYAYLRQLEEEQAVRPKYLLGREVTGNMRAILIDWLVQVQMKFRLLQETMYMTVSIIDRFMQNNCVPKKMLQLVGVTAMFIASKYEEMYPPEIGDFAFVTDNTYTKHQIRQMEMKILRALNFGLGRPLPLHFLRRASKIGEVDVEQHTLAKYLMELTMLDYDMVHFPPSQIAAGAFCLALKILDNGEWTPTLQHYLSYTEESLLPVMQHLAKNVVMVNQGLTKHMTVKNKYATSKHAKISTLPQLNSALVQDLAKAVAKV
SMILES,residual activity [1],residual activity [2],residual activity [3],residual activity [4],residual activity [5],residual activity [6],residual activity [7],residual activity [8],residual activity [9],residual activity [10],residual activity [11],residual activity [12],residual activity [13],residual activity [14],residual activity [15],residual activity [16],residual activity [17],residual activity [18],residual activity [19],residual activity [20]
N#C/C(=C(\N)Sc1ccc(N)cc1)c1ccccc1C(F)(F)F,85%,74%,105%,103%,104%,96%,86%,97%,102%,96%,86%,90%,92%,110%,100%,98%,88%,102%,94%,–
COc1cc2ncnc(Nc3ccc(NC(=O)c4ccccc4)cc3)c2cc1OC,67%,63%,–,99%,–,101%,144%,104%,104%,107%,97%,105%,99%,101%,101%,111%,102%,97%,102%,93%
CNc1cc2c(Nc3cccc(Br)c3)ncnc2cn1,34%,8%,–,26%,111%,99%,123%,105%,107%,88%,83%,98%,110%,79%,89%,94%,81%,87%,74%,94%
Oc1ccc(Nc2nc(-c3ccc(Cl)cc3)cs2)cc1,81%,90%,125%,126%,111%,84%,101%,100%,93%,108%,80%,102%,90%,120%,98%,112%,101%,106%,89%,78%
c1ccc(-c2n[nH]cc2-c2ccnc3ccccc23)nc1,104%,58%,–,–,–,–,–,–,94%,83%,79%,83%,63%,–,–,–,–,98%,95%,–
Nc1n[nH]c2nnc(-c3c(-c4ccccc4)nn4ccccc34)cc12,92%,70%,103%,96%,107%,99%,92%,93%,96%,90%,90%,95%,99%,112%,79%,81%,43%,106%,89%,90%
CC#CC(=O)Nc1cc2c(Nc3ccc(F)c(Cl)c3)ncnc2cn1,87%,81%,94%,100%,107%,94%,126%,–,94%,97%,86%,90%,89%,82%,103%,96%,86%,82%,108%,85%
c1ccc(-c2n[nH]c3c2oc2ccccc23)cc1,–,–,114%,73%,94%,75%,128%,–,60%,98%,41%,67%,27%,77%,31%,75%,30%,84%,91%,64%
C[C@@H](N)[C@H]1CC[C@H](C(=O)Nc2ccncc2)CC1,106%,107%,123%,82%,–,85%,–,–,–,117%,112%,99%,85%,117%,78%,108%,109%,101%,93%,–
N#CC(C#N)=C(N)/C(C#N)=C/c1ccc(O)cc1,–,–,–,–,–,–,124%,–,–,94%,89%,–,83%,–,117%,98%,87%,96%,90%,88%
O=C(O)c1ccc2c3c1cccc3c(=O)n1c3ccccc3nc21,84%,46%,104%,41%,62%,15%,82%,99%,81%,108%,94%,85%,43%,–,57%,114%,86%,100%,91%,41%
CCN(CC)C(=O)c1ccc(Nc2nc(OCC3CCCCC3)c3nc[nH]c3n2)cc1,62%,15%,–,20%,–,26%,59%,52%,7%,–,34%,59%,10%,74%,16%,39%,5%,67%,16%,9%
Cc1nc2cc3nc(-c4cccs4)cnc3cc2n1C,68%,75%,102%,105%,109%,79%,144%,115%,104%,109%,99%,91%,109%,106%,99%,107%,93%,82%,102%,91%
COc1cc2ncc(-c3ccccc3)nc2cc1OC,96%,86%,80%,67%,–,–,129%,–,–,96%,91%,–,–,–,93%,–,–,95%,91%,–
CCN(CC)CCCCN1c2ccccc2Oc2ccc(Cl)cc21,88%,105%,131%,126%,119%,96%,132%,116%,106%,117%,94%,99%,102%,100%,105%,108%,103%,89%,105%,102%
Oc1n[nH]c2nnc(-c3c(-c4ccccc4)nn4ccccc34)cc12,88%,76%,112%,83%,109%,105%,89%,89%,93%,84%,87%,96%,103%,105%,82%,89%,83%,89%,86%,86%
